{"source": "PubChem BioAssay (NCATS)", "key": {"[1]": {"assay": "qHTS to identify inhibitors of the type 1 interferon - major histocompatibility complex class I in skeletal muscle: primary screen against the NCATS Mechanism Interrogation Plate v5.0 (MIPE) Libary (AID 1347411);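 on all read-outs here: plate controls were vehicle for no effect and reference inhibitor for full effect; nearly all actives have a fitted effect of over 65% in size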", "summary_of_the_method": "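Immortalized human C25cl48 myoblasts with HiBit knocked into endogenous HLA-B*08:01 were stimulated with 4.0 ng/ml IFN-beta and exposed to compounds (11-point 1:3 titration, top 46 uM final) for 24 hrs at 37 C; HiBiT lytic luminescence measured.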"}, "[2]": {"assay": "Primary qHTS for inhibitors of nuclear receptor binding SET domain protein 2 (NSD2) in an isogenic RCH-ACV NSD2 p.E1099K mutant (9B) (AID 1645876); further: potency means the concentration at half of the fitted maximal effect; on activity change, negative = viability loss: on the % scale 0 is the no-effect control and ±100 the full control effect; on all read-outs here: nearly all actives have a fitted effect of over 70% in size"}, "[3]": {"assay": "Primary qHTS for inhibitors of nuclear receptor binding SET domain protein 2 (NSD2) in an RCH-ACV wild type WT cells (2C) (AID 1645877); further: potency means the concentration at half of the fitted maximal effect; on activity change, negative = cell killing: on the % scale 0 is the no-effect control and ±100 the full control effect; on all read-outs here: nearly all actives have a fitted effect of over 70% in size"}, "[4]": {"biological_target": "Glutathione peroxidase 1 (Homo sapiens) (UniProt P07203)", "sequence (P07203 whole entry, looked up)": "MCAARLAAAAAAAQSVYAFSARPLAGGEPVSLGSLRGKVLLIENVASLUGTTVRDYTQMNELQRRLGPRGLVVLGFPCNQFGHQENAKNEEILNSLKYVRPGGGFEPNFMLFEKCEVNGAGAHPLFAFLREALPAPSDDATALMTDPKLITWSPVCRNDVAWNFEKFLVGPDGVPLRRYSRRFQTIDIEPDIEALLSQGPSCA", "assay": "Primary qHTS Assay for Inhibitors of Recombinant Selenoprotein Glutathione Peroxidase 1 (GPX1) (AID 1845191); on activity, negative = inhibition: on the % scale 0 is the no-effect control and ±100 the full control effect; on all read-outs here: nearly all actives have a fitted effect of over 65% in size", "summary_of_the_method": "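10 nM GPX1 + cpd, 30 min RT; start w/ 1 mM GSH, 0.5 mM cumene hydroperoxide, 0.5 mM NADPH, 100 nM GR, 0.01% BSA; buffer 50 mM Tris-HCl pH 7.5, 2 mM EDTA, 150 mM NaCl; Fl 340/450, 0 & 15 min.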"}, "[5]": {"biological_target": "Phospholipid hydroperoxide glutathione peroxidase GPX4 (Homo sapiens) (UniProt P36969)", "sequence (P36969 whole entry, looked up)": "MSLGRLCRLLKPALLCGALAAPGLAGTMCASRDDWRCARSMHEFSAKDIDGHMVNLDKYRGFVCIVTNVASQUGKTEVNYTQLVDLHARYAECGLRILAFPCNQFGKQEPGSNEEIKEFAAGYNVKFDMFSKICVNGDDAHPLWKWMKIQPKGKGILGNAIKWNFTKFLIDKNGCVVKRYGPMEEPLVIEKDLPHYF", "assay": "Primary qHTS Assay for Inhibitors of Recombinant Selenoprotein Glutathione Peroxidase 4 (GPX4) (AID 1845192); on activity change, negative = inhibition: on the % scale 0 is the no-effect control and ±100 the full control effect; on all read-outs here: nearly all actives have a fitted effect of over 65% in size", "details": "outcome: at 50 µM (top of the series) unless noted", "summary_of_the_method": "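NADPH consumption, followed by fluorescence at 340/450 nm between 0 and 15 min, reports GPX4 activity via coupled glutathione reductase (100 nM). Enzyme 200 nM was pre-exposed to compound 30 min; 0.5 mM cumene hydroperoxide and 1 mM GSH served as substrates.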"}, "[6]": {"assay": "qHTS drug screen for cell cycle checkpoint inhibitors in PARPi-resistant BRCA-mutant ovarian cancer cell lines. (AID 1963452; calls by dose curve; further: potency means the concentration at half of the fitted maximal effect)", "details": "PEO1/OlaR viability, CellTiter-Glo luminescence, 96 h; for Z-AUC: stronger effect = lower value", "summary_of_the_method": "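PEO1, PEO4 and PEO1/OlaR ovarian cancer cells, 600 per well, exposed 96 h at 37C to a dilution series. Viability read by CellTiter-Glo luminescence, normalized to DMSO and empty wells; activity summarized as Z-AUC.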"}, "[7]": {"assay": "qHTS Assay for Identifying Gametocytocidal Compounds (AID 743244);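 further: on the % scale 0 is the no-effect control and ±100 the full control effect; actives lower the fluorescent signal which means gametocytes are killed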", "details": "P. falciparum 3D7 stage III-V gametocytes, alamarBlue, 72 h; stronger effect = lower value", "summary_of_the_method": "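A resazurin-based viability read-out was applied to mature P. falciparum gametocytes: 72 h compound treatment, then 24 h dye incubation, with falling fluorescence signalling gametocytocidal effect.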"}, "[8]": {"details": "measured here: PEO1 parental Z-AUC"}}, "note": "Results filed as inconclusive are left out. The source made the active and inactive calls. Unless noted, the call rests on the fitted dose curve; in most records, active means well fitted curve in the direction sought with a large enough effect; inconclusive means small, poorly fitted or top-dose-only effect, or another doubt; inactive means no such curve, though single readings can be large; an effect the other way counts as inactive or inconclusive.", "data": [{"compound": "O=C(/C=C/c1ccc(/C=C/C(=O)Nc2ccc(C3=NCCN3)cc2)cc1)Nc1ccc(C2=NCCN2)cc1", "values": [{"measurement": "activity change, negative = inhibition", "setting": "[1]", "result": "-3.84% [at 5.1 µM] (inactive)"}, {"measurement": "activity change, negative = viability loss", "setting": "[2]", "result": "-16.1% [at 4.96 µM] (inactive)"}, {"measurement": "activity change, negative = cell killing", "setting": "[3]", "result": "-11% [at 4.96 µM] (inactive)"}, {"measurement": "activity, negative = inhibition", "setting": "[4]", "result": "2.37% [at 4.49 µM] (inactive)"}, {"measurement": "activity change, negative = inhibition", "setting": "[5]", "result": "-10.1% [at 4.52 µM] (inactive)"}, {"measurement": "Z-AUC", "setting": "[6]", "result": "0.122 (inactive)"}, {"measurement": "Z-AUC", "setting": "[6]; [8]", "result": 0.179}, {"measurement": "Z-AUC", "setting": "[6]; measured here: PEO4 Z-AUC", "result": 0.581}]}, {"compound": "Cc1onc(-c2ccc(F)cc2)c1COc1ccc(C(=O)N2CCS(=O)(=O)CC2)cn1", "values": [{"measurement": "Potency", "setting": "[1]", "result": "inactive"}, {"measurement": "Potency", "setting": "[2]", "result": "inactive"}, {"measurement": "Potency", "setting": "[3]", "result": "inactive"}, {"measurement": "Potency", "setting": "[4]", "result": "inactive"}, {"measurement": "Potency", "setting": "[5]", "result": "inactive"}, {"measurement": "Z-AUC", "setting": "[6]", "result": "0.971 (inactive)"}, {"measurement": "Z-AUC", "setting": "[6]; [8]", "result": 1.31}, {"measurement": "Z-AUC", "setting": "[6]; measured here: PEO4 Z-AUC", "result": 0.844}]}, {"compound": "COc1ccc([C@@H](O)[C@@H](C)Oc2ccc([C@H]3O[C@H](c4ccc(O[C@H](C)[C@H](O)c5ccc(OC)c(OC)c5)c(OC)c4)[C@H](C)[C@H]3C)cc2OC)cc1OC", "values": [{"measurement": "Potency", "setting": "[1]", "result": "inactive"}, {"measurement": "Potency", "setting": "[2]", "result": "5.25 µM (active)"}, {"measurement": "Potency", "setting": "[3]", "result": "5.25 µM (active)"}, {"measurement": "Potency", "setting": "[4]", "result": "inactive"}, {"measurement": "Potency", "setting": "[5]", "result": "inactive"}, {"measurement": "Z-AUC", "setting": "[6]", "result": "-1.98 (inactive)"}, {"measurement": "Z-AUC", "setting": "[6]; [8]", "result": -3.67}, {"measurement": "Z-AUC", "setting": "[6]; measured here: PEO4 Z-AUC", "result": -2.38}]}, {"compound": "O=C(O)CNC(=O)c1nc(Cl)c2ccccc2c1O", "values": [{"measurement": "Potency", "setting": "[1]", "result": "inactive"}, {"measurement": "Potency", "setting": "[2]", "result": "inactive"}, {"measurement": "Potency", "setting": "[3]", "result": "inactive"}, {"measurement": "Potency", "setting": "[4]", "result": "inactive"}, {"measurement": "Z-AUC", "setting": "[6]", "result": "-0.321 (inactive)"}, {"measurement": "Z-AUC", "setting": "[6]; [8]", "result": -0.207}, {"measurement": "Z-AUC", "setting": "[6]; measured here: PEO4 Z-AUC", "result": -0.202}]}, {"compound": "Cc1c(Cl)cccc1S(=O)(=O)Nc1nc(CCN2CCOCC2=O)cs1", "values": [{"measurement": "Potency", "setting": "[1]", "result": "inactive"}, {"measurement": "Potency", "setting": "[2]", "result": "inactive"}, {"measurement": "Potency", "setting": "[3]", "result": "inactive"}, {"measurement": "Potency", "setting": "[4]", "result": "inactive"}, {"measurement": "Potency", "setting": "[5]", "result": "inactive"}, {"measurement": "Z-AUC", "setting": "[6]", "result": "0.943 (inactive)"}, {"measurement": "Z-AUC", "setting": "[6]; [8]", "result": 0.512}, {"measurement": "Z-AUC", "setting": "[6]; measured here: PEO4 Z-AUC", "result": 0.46}]}, {"compound": "COc1cc2c(cc1OC)CN(CCc1ccc(-n3nnc(-c4cc(OC)c(OC)cc4NC(=O)c4cc(=O)c5ccccc5o4)n3)cc1)CC2", "values": [{"measurement": "activity change, negative = inhibition", "setting": "[1]", "result": "-5.16% [at 0.314 µM] (inactive)"}, {"measurement": "outcome", "setting": "[2]", "result": "inactive [at 0.588 µM]"}, {"measurement": "outcome", "setting": "[3]", "result": "inactive [at 0.588 µM]"}, {"measurement": "outcome", "setting": "[4]", "result": "inactive [at 0.4 µM]"}, {"measurement": "outcome", "setting": "[5]", "result": "inactive [at 0.409 µM]"}, {"measurement": "Z-AUC", "setting": "[6]", "result": "2.8 (inactive)"}, {"measurement": "Z-AUC", "setting": "[6]; [8]", "result": 2.17}, {"measurement": "Z-AUC", "setting": "[6]; measured here: PEO4 Z-AUC", "result": 2.67}]}, {"compound": "O=C(NCc1ccccc1)[C@H](Cc1ccccc1)NC(=O)[C@H]1O[C@@H]1C(=O)NCCc1ccc(O)cc1", "values": [{"measurement": "Potency", "setting": "[1]", "result": "inactive"}, {"measurement": "Potency", "setting": "[2]", "result": "23.5 µM (active)"}, {"measurement": "Potency", "setting": "[3]", "result": "18.6 µM (active)"}, {"measurement": "Potency", "setting": "[4]", "result": "inactive"}, {"measurement": "Potency", "setting": "[5]", "result": "inactive"}, {"measurement": "Z-AUC", "setting": "[6]", "result": "1.49 (inactive)"}, {"measurement": "Z-AUC", "setting": "[6]; [8]", "result": 0.636}, {"measurement": "Z-AUC", "setting": "[6]; measured here: PEO4 Z-AUC", "result": 0.423}]}, {"compound": "OC1CCC([C@H](O)C[C@H]2c3c(F)cccc3-c3cncn32)CC1", "note": "(some centres not stated)", "values": [{"measurement": "Potency", "setting": "[1]", "result": "inactive"}, {"measurement": "Potency", "setting": "[2]", "result": "inactive"}, {"measurement": "Potency", "setting": "[3]", "result": "inactive"}, {"measurement": "Potency", "setting": "[4]", "result": "inactive"}, {"measurement": "Potency", "setting": "[5]", "result": "inactive"}, {"measurement": "Z-AUC", "setting": "[6]", "result": "-0.0426 (inactive)"}, {"measurement": "Z-AUC", "setting": "[6]; [8]", "result": 0.377}, {"measurement": "Z-AUC", "setting": "[6]; measured here: PEO4 Z-AUC", "result": 0.204}]}, {"compound": "N=C1CCCN1Cc1[nH]c(=O)[nH]c(=O)c1Cl", "values": [{"measurement": "Potency", "setting": "[1]", "result": "inactive"}, {"measurement": "Potency", "setting": "[2]", "result": "inactive"}, {"measurement": "Potency", "setting": "[3]", "result": "inactive"}, {"measurement": "Potency", "setting": "[4]", "result": "inactive"}, {"measurement": "Potency", "setting": "[5]", "result": "inactive"}, {"measurement": "Z-AUC", "setting": "[6]", "result": "-0.424 (inactive)"}, {"measurement": "Z-AUC", "setting": "[6]; [8]", "result": 0.0295}, {"measurement": "Z-AUC", "setting": "[6]; measured here: PEO4 Z-AUC", "result": -0.23}]}, {"compound": "CCN(C(=O)c1ccccc1OC)c1cc2c(cc1N1CCNC[C@H]1C)n(C)c(=O)n2C", "values": [{"measurement": "Potency", "setting": "[1]", "result": "inactive"}, {"measurement": "Potency", "setting": "[2]", "result": "inactive"}, {"measurement": "Potency", "setting": "[3]", "result": "inactive"}, {"measurement": "Potency", "setting": "[4]", "result": "inactive"}, {"measurement": "Potency", "setting": "[5]", "result": "inactive"}, {"measurement": "Z-AUC", "setting": "[6]", "result": "-0.888 (inactive)"}, {"measurement": "Z-AUC", "setting": "[6]; [8]", "result": -0.889}, {"measurement": "Z-AUC", "setting": "[6]; measured here: PEO4 Z-AUC", "result": -0.903}]}, {"compound": "CN1[C@@H]2CCC[C@H]1CC(NC(=O)c1nn(C)c3ccccc13)C2", "note": "(some centres not stated)", "values": [{"measurement": "max response", "setting": "[7]", "result": "3.13% (inactive)"}]}, {"compound": "CC[C@@]1(O)C(=O)OCc2c1cc1n(c2=O)Cc2c-1nc1ccccc1c2CCNC(C)C", "values": [{"measurement": "Potency", "setting": "[6]", "result": "0.0174 µM (active)"}]}, {"compound": "COc1ccc2[nH]c3c(c2c1)CCN[C@]31CS[C@@H]2c3c(OC(C)=O)c(C)c4c(c3[C@H](COC1=O)N1[C@@H]2[C@H]2c3c(cc(C)c(OC)c3O)C[C@@H]([C@@H]1O)N2C)OCO4", "values": [{"measurement": "Potency", "setting": "[6]", "result": "0.0317 µM (active)"}]}]}
